Screening data as filed in PubChem BioAssay.
In the library only some 2.2% were active in any assay of this set; here they are far more common.
EWS-Fli block: EWS/Fli-driven NR0B1 reporter inhibitors, primary screen, A673 cells, NR0B1 luciferase, luminescence, MLPCN library; viability-normalised; inhibition, % at 12.6 µM; 0.67% of 350,000 active; AID 651661, 2012;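 active = mean inhibition of at least 50% after viability correction, with every replicate also passing that limit; inconclusive = mean reaches 50% but only one of two replicates passes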;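 note: firefly luciferase signal divided by Alamar Blue viability fluorescence both relative to DMSO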
MITF TRPM1 inh: inhibitors of MITF-dependent TRPM1 promoter reporter, primary screen, cell-based, SK-MEL-5, single point, luciferase; SK-MEL-5 TRPM1 promoter luciferase, 24 h; inhibition, % at 12.5 µM; 0.83% of 330,000 active;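 active = mean inhibition across replicates of 60% or more, whatever share of single replicates reaches that level; inconclusive = some that reach 60%, reason not given; inactive = mean inhibition across replicates below 60%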
LMP1 NFkB inh: EBV LMP1-driven NF-kappaB luciferase reporter inhibitors, primary screen, cell-based, luminescence, single point; inhibition, % at 12.5 µM; AID 504558, 2011; 0.69% of 350,000 active; LMP1-induced NF-kappaB luciferase reporter cells; in the data active = inhibition above about 41%; inconclusive = no clear call, values can overlap the other calls;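 note: 0% = neutral control wells and 100% = reference inhibitor control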
PAX8 inh HTS: inhibitors of PAX8-driven TPO luciferase reporter, primary screen, RMG-I cells, single concentration. 1.2% of 360,000 active. SteadyGlo, 24 h. inhibition, % at 12.6 µM;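 active = mean replicate inhibition at least 60% with every replicate also reaching 60%; inconclusive = only one of the two criteria is met; inactive = mean below 60% and not all replicates reaching 60%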;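 note: luciferase light reporting Pax8 driven TPO promoter activity; plate controls were median of neutral control wells for no effect and mitoxantrone controls for full effect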
LGR2 antag: inhibitors of bursicon-induced LGR2 CRE-luciferase signal, primary screen, cell-based, HEK293, CRE-luciferase reporter, bursicon stimulation | Drosophila bursicon receptor LGR2 (rickets) | bursicon-stimulated, 4 h | inhibition, % at 9.99 µM | 0.35% of 380,000 active;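 active = drop in luminescence signal, shown as inhibition above about 50% in the replicate tests, limit read from the data, passing the limit was not always enough; inconclusive = probably only some replicates passing the limit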;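 note: agonist challenge used bursicon conditioned medium at about half maximal strength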
PGC1a acetyl inh: inhibitors of PGC1a acetylation signal, primary screen, cell-based, U2OS, AlphaScreen, inhibitor mode. AlphaScreen anti-acetyl-lysine; with virally co-expressed GCN5 acetyltransferase. inhibition, % at 15.6 µM. 0.17% of 350,000 active. AID 651687, 2012;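 active = every replicate shows inhibition of at least 40%; inconclusive = mean inhibition at least 40% but some replicate below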;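 note: 0% = neutral control wells and 100% = positive control wells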
Starred values were filed as active, the others as inactive; ? = inconclusive; nt = no result shown.

SMILES	EWS-Fli block	MITF TRPM1 inh	LMP1 NFkB inh	PAX8 inh HTS	LGR2 antag	PGC1a acetyl inh
C[C@H](CO)N1C[C@H](C)[C@H](CN(C)Cc2ccncc2)OCCCC[C@H](C)Oc2ccc(NC(=O)CCC(F)(F)F)cc2C1=O	-2.5	nt	nt	4.9	-7.6	3.9
COc1ccc(-c2cc(-c3nc4ccccn4c3NCc3ccccc3)ccc2OC)cc1	75.9*	85.2*	15.4	102.0*	100.2*	nt
Cc1ccc(NC(=O)CSc2nc3ccccc3c(=O)n2Cc2cccs2)cc1	-21.8	-7.4	-24.6	66.3*	-2.6	nt
C/C(=N\Nc1nc2ccccc2[nH]1)c1ccccn1	22.4	53.9	93.4*	68.5*	22.9	nt
C#CCNC(=O)C1=C[C@@H](c2cn(C(C)=O)c3ccccc23)[C@H](CCCO)[C@@H](OCC)O1	2.9	nt	nt	nt	nt	0.1
Cc1ccc(S(=O)(=O)N[C@H]2CC[C@H](CCNC(=O)CN3CCOCC3)O[C@H]2CO)cc1	0.3	nt	nt	-2.2	4.3	7.7
COCC(=O)OC1CCn2c1nc1c2C(=O)C(C)=C(NC(C)=O)C1=O (configuration not stated)	14.2	85.6*	87.5*	115.3*	85.8*	nt
N#C[C@@H]1N[C@H](CO)[C@@H]1c1ccc(C#Cc2ccccc2F)cc1	-107.8	nt	nt	-174.0	-69.2	-23.4
COc1ccccc1CN1CC[C@H]2[C@H](CO)Nc3ccc(C#Cc4ccccc4)cc3[C@H]21	0.7	nt	nt	3.7	-1.2	5.9
COc1ccc(S(=O)(=O)Nc2ccc3c(c2)C(=O)N([C@@H](C)CO)C[C@H](C)[C@@H](CN(C)Cc2ccccc2)OCCCC[C@H](C)O3)cc1	17.2	nt	nt	2.0	-5.3	-3.8
COc1ccccc1C#Cc1ccc([C@H]2[C@@H](C#N)N(C(=O)C3CCCCC3)[C@H]2CO)cc1	63.2*	nt	nt	73.4*	nt	-7.6
COc1cccc(OCCSc2nnc3sc4ccccc4n23)c1	nt	-51.1	-3.6	nt	nt	5.0
Cc1ccc2nc3c(c(N)c2c1)CCN3C	-18.3	7.9	-0.6	-23.9	2.6	12.7
CN(C)CCCn1c(SCC(=O)Nc2nc(-c3cccc(Br)c3)cs2)nc2ccccc2c1=O	-24.8	63.1*	-16.5	-18.5	-19.0	-15.6
CN(C)C(=O)c1ccc(-c2ccc([C@@H]3[C@@H](CO)N4CCCCN(C(=O)C5CCCC5)C[C@@H]34)cc2)cc1	-17.8	nt	nt	19.7	nt	4.9
COc1ccc([Si](C)(C)[C@@H]2[C@@H](CC(=O)N3Cc4ccccc4C[C@H]3CO)O[C@]3(C(=O)N(C)c4c(Br)cc(C)cc43)[C@H]2C)cc1	-1.4	nt	nt	80.7*	nt	4.7
N#CC(C#N)=C1C=CC=CN1/C(=C\c1ccco1)C(=O)c1ccccc1	78.3*	104.2*	0.0	121.9*	100.2*	nt
N#Cc1nc(NCC(F)F)nc(Nc2cc(F)cc(F)c2)n1	-11.2	74.6*	-5.4	98.0*	27.0	nt
Cc1cnc(CN2CCc3c([nH]c4ccccc34)C2C2CCCCC2)[nH]1 (configuration not stated)	-7.5	-4.2	14.4	-16.5	9.6	0.9
CC(=O)c1cccc(NC(=O)CSc2nc3ccccc3c(=O)n2CCCN2CCOCC2)c1	-2.4	1.0	0.1	18.0	-14.5	6.6
CCC1=Nc2cc(C(=O)NCCN3CCOCC3)ccc2Sc2ccc(C)cc21	5.8	-4.2	4.7	-3.7	-5.7	nt
CCCNC(=O)C[C@@H]1CC[C@H]2[C@H](COc3ccc(NC(=O)c4cc(F)cc(F)c4)cc3C(=O)N2C)O1	3.5	nt	nt	-8.2	8.0	-10.7
CC(=O)N1[C@@H]2CN(C(=O)c3ccccc3)c3ccccc3[C@@H]2[C@@H]1CO	-5.9	nt	nt	-3.2	4.3	7.5
Cc1ccc(-c2nnc3c(C(F)(F)F)nc4ccccc4n23)cc1	nt	27.6	6.8	nt	-4.5	0.2
Cc1ccc2nc3cc([N+](=O)[O-])cc([N+](=O)[O-])c3cc2c1	61.0*	62.6*	-69.7	5.8	?	nt
SMILES	EWS-Fli block	MITF TRPM1 inh	LMP1 NFkB inh	PAX8 inh HTS	LGR2 antag	PGC1a acetyl inh
CCCNC(=O)C[C@H]1CC[C@@H]2[C@H](COc3ccc(NC(=O)c4ccc(Cl)cc4)cc3C(=O)N2C)O1	-21.0	nt	nt	-0.5	4.2	8.9
CCC(=O)N(C)C[C@H]1Oc2cc(-c3ccccc3OC)ccc2S(=O)(=O)N([C@H](C)CO)C[C@@H]1C	-1.2	nt	nt	-3.7	6.2	7.1
Cc1ccc(/C=C/C(=O)C2C(=O)c3ccccc3C2=O)cc1	nt	12.6	47.1*	nt	6.8	11.0
O=C(C1=C[C@H](C2CCCCC2)C[C@H](OCc2ccc(CO)cc2)O1)N1CCCC1	10.0	nt	nt	-2.4	nt	-14.0
CCC(=O)N1C[C@@H](C)[C@H](OC)CN(C)C(=O)c2ccc(NC(=O)c3ccc(OC)cc3)cc2OC[C@H]1C	0.5	nt	nt	nt	-6.4	2.7
CN1CCN(c2ccc(NC(=O)c3ccco3)cc2Cl)CC1	-25.8	-10.4	59.8*	-124.2	6.7	nt
CCCCCCCCCCn1ccc(=N)cc1	57.7*	76.9*	29.3	82.8*	35.8	-3.5
C[C@@H]1CN([C@H](C)CO)C(=O)c2cc(N(C)C)ccc2O[C@@H](C)CCCCO[C@H]1CN(C)Cc1ccncc1	1.5	nt	nt	17.8	29.2	-4.3
Nc1nc(-c2ccc(NC(=O)c3ccco3)cc2)cs1	6.3	9.5	75.7*	-15.7	-0.6	nt
C[C@H](CO)N1C[C@H](C)[C@@H](CN(C)Cc2ccc(C(F)(F)F)cc2)Oc2ccc(NC(=O)Nc3ccccc3)cc2C1=O	10.2	nt	nt	nt	-4.2	0.4
C=CCN1C(=O)[C@]2(O[C@H](CCO)[C@@H]([Si](C)(C)c3ccc(OC)cc3)[C@@H]2C)c2cc(NC(=O)[C@H](C)O)ccc21	5.4	nt	nt	-5.4	nt	5.1
S=C(NN=C(c1ccccc1)c1ccccn1)N(Cc1ccccn1)Cc1ccccn1	6.5	82.8*	63.4*	nt	13.0	nt
C[C@@H]1CCCCO[C@H](CN(C)C(=O)c2ccccc2)[C@@H](C)CN([C@H](C)CO)C(=O)c2cc(NC(=O)Nc3ccc(C(F)(F)F)cc3)ccc2O1	-10.5	nt	nt	6.9	-10.6	9.7
Cc1cc(C)n(-c2ccc3cccc(NS(C)(=O)=O)c3n2)n1	nt	62.1*	-5.6	nt	nt	11.4
CC(=O)Nc1ccc(S(=O)(=O)Nc2cccc3cccnc23)cc1	8.2	5.6	7.2	4.5	7.5	nt
C[C@@H]1CCCCO[C@@H](CN(C)S(C)(=O)=O)[C@H](C)CN([C@H](C)CO)C(=O)c2cc(NS(=O)(=O)c3cn(C)cn3)ccc2O1	3.0	nt	nt	nt	-23.1	-18.6
